From PubChem BioAssay
For some assays here: Potency and affinity values are given separately. Active and inactive are the calls of the source. Unless noted, the rule behind the calls is not given here.

Tests used:
[1] = antimalarial activity against Dd2 strain (AID 2302;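 active = growth inhibition above 50% at the single 2 µM test dose, taken to imply half-maximal potency below 2 µM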;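 note: 0% = DMSO untreated growth and 100% = chloroquine plus artemisinin killed control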); conditions: P. falciparum Dd2 in RBCs, LDH growth readout, 72 h; at 2 µM; stronger effect = higher value
[2] = human hepatoma cell viability loss – ATP luminescence, cytotoxicity control for P. falciparum antimalarial project, primary screen (AID 2303;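 active = inhibition above 50%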;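 note: 0% = DMSO wells and 100% = digitonin-killed cells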); conditions: HepG2 viability, 24-48 h, at 10 µM, stronger effect = higher value
[3] = molecular target: L-lactate dehydrogenase (Plasmodium falciparum (isolate CDC / Honduras)) (UniProt Q27743); experiment: PfLDH activity inhibition – cell lysate, 3D7 strain, counter-screen for P. falciparum growth inhibition project (AID 2304);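 note: 0% = vehicle and 100% = reference inhibitor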; conditions: P. falciparum 3D7 crude extract, LDH APAD/NBT absorbance; at 2 µM; stronger effect = higher value
[4] = inhibition of 3D7 malaria parasite growth – strain 3D7 (AID 2306);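 note: 0% = DMSO wells and 100% = chloroquine plus artemisinin control wells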; conditions: P. falciparum 3D7 erythrocytic growth, LDH absorbance, 72 h; at 2 µM; stronger effect = higher value
[5] = molecular target: Calcium-dependent protein kinase 1 (Plasmodium falciparum (isolate 3D7)) (UniProt P62344); experiment: PfCDPK1 kinase inhibitors, biochemical, TCAMS library (AID 1159585; cut-off not given, nearly all actives have IC50 up to about 0.98 µM;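 note: inhibitors leave more ATP so luminescence rises with inhibition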); conditions: recombinant PfCDPK1, Kinase-Glo ATP depletion luminescence
[6] = molecular target: Plasmodium falciparum protein kinase 6 (PK6, PF3D7_1337100) (UniProt Q8IDW1); experiment: PfPK6 kinase inhibitors, biochemical, TCAMS library (AID 1159586); conditions: recombinant PfPK6, Kinase-Glo ATP depletion luminescence
[7] = molecular target: Protein kinase 7 (PK7), Plasmodium falciparum 3D7 (PF3D7_0213400) (UniProt Q7YTF7); experiment: inhibition of Plasmodium PK7 catalytic activity – biochemical, TCAMS antimalarial set, Kinase-Glo luminescence (AID 1159587); conditions: recombinant PfPK7, Kinase-Glo ATP depletion luminescence
[8] = molecular target: Calcium-dependent protein kinase 4 (Plasmodium falciparum (isolate 3D7)) (UniProt Q8IBS5); experiment: PfCDPK4 kinase inhibitors, biochemical, TCAMS library (AID 1159588; cut-off not given, nearly all actives have IC50 up to about 0.91 µM); conditions: recombinant PfCDPK4, Kinase-Glo ATP depletion luminescence
Sequence of Calcium-dependent protein kinase 4 (Plasmodium falciparum (isolate 3D7)) (Q8IBS5 whole entry, looked up): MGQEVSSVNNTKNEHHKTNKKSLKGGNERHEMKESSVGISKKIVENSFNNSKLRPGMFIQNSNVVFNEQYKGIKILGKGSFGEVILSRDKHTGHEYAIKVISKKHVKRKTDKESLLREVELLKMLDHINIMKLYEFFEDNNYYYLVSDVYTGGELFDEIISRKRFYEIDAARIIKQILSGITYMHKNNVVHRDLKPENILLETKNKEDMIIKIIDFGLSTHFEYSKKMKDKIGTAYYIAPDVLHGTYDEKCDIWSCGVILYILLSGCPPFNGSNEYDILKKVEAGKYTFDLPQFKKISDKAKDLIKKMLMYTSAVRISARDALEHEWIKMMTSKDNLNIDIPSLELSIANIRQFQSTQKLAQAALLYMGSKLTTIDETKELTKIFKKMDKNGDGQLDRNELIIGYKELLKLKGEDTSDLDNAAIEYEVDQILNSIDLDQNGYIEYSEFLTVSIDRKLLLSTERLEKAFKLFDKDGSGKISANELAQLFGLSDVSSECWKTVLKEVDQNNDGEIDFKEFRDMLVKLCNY

Sequence of Protein kinase 7 (PK7), Plasmodium falciparum 3D7 (PF3D7_0213400) (Q7YTF7 1-343): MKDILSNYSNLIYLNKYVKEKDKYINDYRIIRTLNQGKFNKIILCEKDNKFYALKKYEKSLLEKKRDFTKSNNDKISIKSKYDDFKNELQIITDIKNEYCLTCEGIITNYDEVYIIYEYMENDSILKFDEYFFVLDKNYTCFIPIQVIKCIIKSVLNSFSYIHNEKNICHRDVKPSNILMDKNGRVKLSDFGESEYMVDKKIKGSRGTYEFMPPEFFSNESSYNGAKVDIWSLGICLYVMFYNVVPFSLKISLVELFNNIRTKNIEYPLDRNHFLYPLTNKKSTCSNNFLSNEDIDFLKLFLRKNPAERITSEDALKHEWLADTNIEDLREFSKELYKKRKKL
Sequence of Plasmodium falciparum protein kinase 6 (PK6, PF3D7_1337100) (Q8IDW1 1-305): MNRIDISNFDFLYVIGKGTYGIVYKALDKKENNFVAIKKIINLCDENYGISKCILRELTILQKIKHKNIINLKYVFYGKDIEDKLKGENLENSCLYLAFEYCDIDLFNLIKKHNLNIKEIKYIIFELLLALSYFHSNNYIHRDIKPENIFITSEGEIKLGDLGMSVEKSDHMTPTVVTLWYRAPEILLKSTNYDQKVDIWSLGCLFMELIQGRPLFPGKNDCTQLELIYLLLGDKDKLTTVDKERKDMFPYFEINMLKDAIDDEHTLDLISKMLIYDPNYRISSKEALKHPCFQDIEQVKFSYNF
Sequence of Calcium-dependent protein kinase 1 (Plasmodium falciparum (isolate 3D7)) (P62344 whole entry, looked up): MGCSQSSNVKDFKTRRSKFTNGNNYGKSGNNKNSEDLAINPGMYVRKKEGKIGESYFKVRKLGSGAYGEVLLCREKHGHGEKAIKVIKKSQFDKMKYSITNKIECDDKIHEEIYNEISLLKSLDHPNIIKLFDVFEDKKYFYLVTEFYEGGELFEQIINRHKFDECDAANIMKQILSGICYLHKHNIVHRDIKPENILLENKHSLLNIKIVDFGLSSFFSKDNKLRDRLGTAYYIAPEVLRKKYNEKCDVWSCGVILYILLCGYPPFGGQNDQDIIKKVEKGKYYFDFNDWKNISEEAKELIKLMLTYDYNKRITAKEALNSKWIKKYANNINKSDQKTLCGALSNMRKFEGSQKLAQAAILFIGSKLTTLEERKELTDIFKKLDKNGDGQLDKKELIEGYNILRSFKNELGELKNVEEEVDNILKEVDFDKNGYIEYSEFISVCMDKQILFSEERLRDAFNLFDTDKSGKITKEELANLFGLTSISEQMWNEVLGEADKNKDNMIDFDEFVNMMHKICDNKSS
Sequence of L-lactate dehydrogenase (Plasmodium falciparum (isolate CDC / Honduras)) (Q27743 whole entry, looked up): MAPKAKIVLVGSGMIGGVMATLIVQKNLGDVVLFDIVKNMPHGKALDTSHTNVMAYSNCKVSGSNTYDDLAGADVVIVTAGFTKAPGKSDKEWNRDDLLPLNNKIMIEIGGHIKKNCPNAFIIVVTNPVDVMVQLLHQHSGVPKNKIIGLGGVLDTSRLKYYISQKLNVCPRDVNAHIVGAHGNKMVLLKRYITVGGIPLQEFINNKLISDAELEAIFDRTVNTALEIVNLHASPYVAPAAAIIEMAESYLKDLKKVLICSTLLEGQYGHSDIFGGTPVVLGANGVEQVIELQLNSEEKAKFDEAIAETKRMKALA

Oc1ccc(-c2ccccc2)cc1CNC1CCCCC1
inactive: inhibition [2] 24% | inhibition [3] -3% | outcome [5] | outcome [6] | outcome [7] | outcome [8]
active: growth inhibition [1] 100% | growth inhibition [4] 95%

COc1ccc(CN(C)Cc2ccc(NC(=O)c3cccc4c(=O)c5cccc(C)c5[nH]c34)cc2)cc1OC
active: growth inhibition [4] 92%
inactive: growth inhibition [1] 22% | inhibition [2] 7% | inhibition [3] -2% | outcome [5] | outcome [6] | outcome [7] | outcome [8]

O=C(NCc1cccc2ccccc12)c1ccc(CNC2CCN(Cc3ccccc3)CC2)cc1
inactive: inhibition [2] 15% | inhibition [3] 5% | outcome [5] | outcome [6] | outcome [7] | outcome [8]
active: growth inhibition [1] 88% | growth inhibition [4] 101%

CC[C@H](NC(=O)c1c(CC2CCN(CC(C)=O)CC2)c(-c2ccccc2)nc2ccccc12)c1ccccc1
active: growth inhibition [1] 96% | growth inhibition [4] 97%
inactive: inhibition [2] 7% | inhibition [3] 3% | outcome [5] | outcome [6] | outcome [7] | outcome [8]

CCOC(=O)c1c(C)n(-c2ccc(Cl)cc2)c2ccc(OC(=O)C=Cc3ccccc3)cc12
active: growth inhibition [1] 92% | growth inhibition [4] 99%
inactive: inhibition [2] 3% | inhibition [3] -2% | outcome [5] | outcome [6] | outcome [7] | outcome [8]

CC(C)C(C(=O)n1cc2c(ccc3nc(N)nc(N)c32)n1)C(C)C
active: inhibition [2] 58% | growth inhibition [4] 98%
inactive: growth inhibition [1] 49% | inhibition [3] -6% | outcome [5] | outcome [6] | outcome [7] | outcome [8]

CCNc1cc(C(=O)N[C@@H](Cc2cccc(Cl)c2)[C@H](O)CNC(C)CCCC(C)C)cc(N2CCCCS2(=O)=O)c1 (stereo not given in full)
active: growth inhibition [1] 78% | growth inhibition [4] 98%
inactive: inhibition [2] 7% | inhibition [3] -1% | outcome [5] | outcome [6] | outcome [7] | outcome [8]

CC1(C)N=C(N)N=C(N)N1OCOc1ccc(Cl)cc1
active: growth inhibition [1] 96% | inhibition [2] 68% | growth inhibition [4] 94%
inactive: inhibition [3] 6% | outcome [5] | outcome [6] | outcome [7] | outcome [8]

Brc1ccc(Nc2nc(NCc3ccccc3)c3ccccc3n2)cc1
active: growth inhibition [1] 99% | growth inhibition [4] 101%
inactive: inhibition [2] 24% | inhibition [3] -4% | outcome [5] | outcome [6] | outcome [7] | outcome [8]

FC(F)(F)c1ccc(N2CCCN(Cc3cccc(-c4ccccc4CNCc4ccc5c(c4)OCO5)c3)CC2)nc1
inactive: growth inhibition [1] 11% | inhibition [2] 23% | inhibition [3] 3% | outcome [5] | outcome [6] | outcome [7] | outcome [8]
active: growth inhibition [4] 87%

CCCCCCn1c(Sc2ccc(C#N)c([N+](=O)[O-])c2)nnc1-c1ccccc1
active: growth inhibition [4] 97%
inactive: growth inhibition [1] 41% | inhibition [2] 23% | inhibition [3] -1% | outcome [5] | outcome [6] | outcome [7] | outcome [8]

CCN(CC)c1nc(N)c2c(N)nc3c(c2c1C#N)C(=O)CN3Cc1ccccc1
active: growth inhibition [1] 96% | growth inhibition [4] 96%
inactive: inhibition [2] 26% | inhibition [3] -3% | outcome [5] | outcome [6] | outcome [7] | outcome [8]

Nc1ccc(-c2cc(Cl)cc(Cl)c2)cc1-c1cc2ccccc2[nH]1
inactive: inhibition [2] -9% | inhibition [3] 0% | outcome [5] | outcome [6] | outcome [7] | outcome [8]
active: growth inhibition [1] 97% | growth inhibition [4] 101%

CCOC(=O)c1ccc(NC(=O)N[C@@H](Cc2ccccc2)C(=O)NC2CCN(Cc3ccc(O)cc3)C2)cc1 (stereo not given in full)
inactive: growth inhibition [1] 2% | inhibition [2] 7% | inhibition [3] -6% | outcome [5] | outcome [6] | outcome [7] | outcome [8]
active: growth inhibition [4] 95%

CCOc1ccc2nc(C)cc(NN=Cc3ccncc3)c2c1
inactive: inhibition [2] 8% | inhibition [3] 0% | outcome [5] | outcome [6] | outcome [7] | outcome [8]
active: growth inhibition [1] 78% | growth inhibition [4] 99%

Cc1cc(NN=Cc2ccccc2[N+](=O)[O-])c2cccc(C)c2n1
inactive: inhibition [2] -6% | inhibition [3] 1% | outcome [5] | outcome [6] | outcome [7] | outcome [8]
active: growth inhibition [1] 100% | growth inhibition [4] 99%

CN(C)Cc1ccc(-c2ccc(NC(=O)c3ccc4c(=O)n(Cc5ccccc5)cnc4c3)cc2)cc1
inactive: growth inhibition [1] 39% | inhibition [3] -2% | outcome [5] | outcome [6] | outcome [7] | outcome [8]
active: inhibition [2] 94% | growth inhibition [4] 100%

O=C(Nc1cccc(-c2nn3ccccc3c2-c2ccnc(Nc3ccc(Cc4ccncc4)cc3)n2)c1)c1c(F)cccc1F
inactive: inhibition [2] 43% | inhibition [3] -1% | outcome [5] | outcome [6] | outcome [7] | outcome [8]
active: growth inhibition [1] 97% | growth inhibition [4] 97%

c1cc(CNC2CCN(CC3CCCCC3)CC2)cc(-n2ccnc2)c1
active: growth inhibition [1] 97% | growth inhibition [4] 102%
inactive: inhibition [2] 3% | inhibition [3] 1% | outcome [5] | outcome [6] | outcome [7] | outcome [8]

CN1CCN(c2nsc3ccc(-c4ccc(NC(=O)Nc5ccccc5)cc4)cc23)CC1
active: growth inhibition [1] 98% | growth inhibition [4] 102%
inactive: inhibition [2] 38% | inhibition [3] -1% | outcome [5] | outcome [6] | outcome [7] | outcome [8]

CCc1cn2c3c(cc(C(=O)N[C@@H](Cc4ccccc4)[C@H](O)CNC(C)(C)CCCC(C)C)cc13)N(C)S(=O)(=O)C2
inactive: inhibition [3] 8% | outcome [5] | outcome [6] | outcome [7] | outcome [8]
active: growth inhibition [1] 98% | inhibition [2] 71% | growth inhibition [4] 98%

CCCN1CCCN(Cc2cccc(NC(=O)c3ccc(-c4ccccc4)cc3)c2)CC1
active: growth inhibition [4] 92%
inactive: growth inhibition [1] 15% | inhibition [2] 34% | inhibition [3] 1% | outcome [5] | outcome [6] | outcome [7] | outcome [8]

COc1ccccc1CN1CCC(CNC(=O)c2cc(-c3cccc(C(F)(F)F)c3)cs2)C1 (stereo not given)
active: growth inhibition [4] 84%
inactive: growth inhibition [1] 1% | inhibition [2] 25% | inhibition [3] 4% | outcome [5] | outcome [6] | outcome [7] | outcome [8]

O=C(Cc1cccc(Cl)c1)Nc1cccc(-c2c[nH]c3nc(Nc4cccc(OCc5ccccc5)c4)ncc23)c1
inactive: inhibition [2] -1% | inhibition [3] -1% | outcome [5] | outcome [6] | outcome [7] | outcome [8]
active: growth inhibition [1] 56% | growth inhibition [4] 100%

Cc1c(Cl)cccc1S(=O)(=O)N1CCCCC(c2ccc(C(F)(F)F)cc2)=N1
active: growth inhibition [1] 91% | growth inhibition [4] 86%
inactive: inhibition [2] 15% | inhibition [3] 5% | outcome [5] | outcome [6] | outcome [7] | outcome [8]

CC1CCCC(Nc2noc(-c3sccc3Br)n2)C1 (stereo not given)
active: growth inhibition [1] 99% | growth inhibition [4] 102%
inactive: inhibition [2] 7% | inhibition [3] 0% | outcome [5] | outcome [6] | outcome [7] | outcome [8]

COc1ccc2c(NN=Cc3ccccc3F)ccnc2c1
inactive: inhibition [2] 15% | inhibition [3] 0% | outcome [5] | outcome [6] | outcome [7] | outcome [8]
active: growth inhibition [1] 99% | growth inhibition [4] 98%

Fc1ccc2nc(-c3cccc(-c4ccc(CNCc5cnn(-c6ccccc6)n5)cc4)c3)[nH]c2c1
active: growth inhibition [4] 98%
inactive: growth inhibition [1] 22% | inhibition [2] 18% | inhibition [3] -3% | outcome [5] | outcome [6] | outcome [7] | outcome [8]

COc1cccc(CCc2ccc(O)c3c2C[C@H]2C[C@H]4[C@H](N(C)C)C(=O)C(C(N)=O)=C(O)[C@@]4(O)C(=O)C2=C3O)c1
active: growth inhibition [1] 67% | growth inhibition [4] 93%
inactive: inhibition [2] 43% | inhibition [3] -4% | outcome [5] | outcome [6] | outcome [7] | outcome [8]

O=S(=O)(Nc1cccc(CCN2CCC(N3CCCCC3)CC2)c1)c1cccc2cccnc12
active: growth inhibition [4] 98%
inactive: growth inhibition [1] 17% | inhibition [2] 0% | inhibition [3] 1% | outcome [5] | outcome [6] | outcome [7] | outcome [8]

CC(C)(C)c1ccc2nc(-c3ccc(C(=O)NCc4cccc(C(F)(F)F)c4)cc3)[nH]c2c1
inactive: growth inhibition [1] 26% | inhibition [2] 9% | inhibition [3] -1% | outcome [5] | outcome [6] | outcome [7] | outcome [8]
active: growth inhibition [4] 98%

O=C(CSc1nc(-c2ccccc2Cl)ns1)Nc1cccc(F)c1
inactive: inhibition [2] -5% | inhibition [3] -1% | outcome [5] | outcome [6] | outcome [7] | outcome [8]
active: growth inhibition [1] 81% | growth inhibition [4] 93%

Cc1ccc(NC(=O)c2cccc(CN3CCCN(CC4CCCCC4)CC3)c2)cc1F
inactive: growth inhibition [1] 42% | inhibition [2] 22% | inhibition [3] -2% | outcome [5] | outcome [6] | outcome [7] | outcome [8]
active: growth inhibition [4] 85%

O=[N+]([O-])c1cccc(CNC2CCN(Cc3ccc(-c4ccccc4)cc3)CC2)c1
inactive: inhibition [2] 25% | inhibition [3] 1% | outcome [5] | outcome [6] | outcome [7] | outcome [8]
active: growth inhibition [1] 96% | growth inhibition [4] 100%

Cc1noc(C)c1-c1cccc(CNCc2ccc(-c3cccc(-c4nc5ccc(F)cc5[nH]4)c3)cc2)c1
inactive: inhibition [2] 37% | inhibition [3] 4% | outcome [5] | outcome [6] | outcome [7] | outcome [8]
active: growth inhibition [1] 84% | growth inhibition [4] 102%

CN1CCc2cc(NS(=O)(=O)c3ccc(-c4ccc(Cl)cc4)cc3)c(OCCCN3CCCCC3)cc2CC1
active: growth inhibition [1] 100% | inhibition [2] 91% | growth inhibition [4] 101%
inactive: inhibition [3] 0% | outcome [5] | outcome [6] | outcome [7] | outcome [8]

O=C(Nc1ccc2c(c1)CN(Cc1ccc(N3CCCC3)o1)CCC2)c1cncs1
inactive: growth inhibition [1] 37% | inhibition [2] 15% | inhibition [3] -2% | outcome [5] | outcome [6] | outcome [7] | outcome [8]
active: growth inhibition [4] 84%

COc1ccc(C(=O)N2CCC3(CC2)C(=O)N(CC(=O)NCC2CCCCC2)CN3c2ccccc2)c(OC)c1
inactive: inhibition [2] 6% | inhibition [3] 4% | outcome [5] | outcome [6] | outcome [7] | outcome [8]
active: growth inhibition [1] 99% | growth inhibition [4] 100%

CCN(CC)CCNC(=O)c1ccc(NC(=O)c2cc(-c3ccncc3)nc3ccccc23)cc1
inactive: growth inhibition [1] 2% | inhibition [2] 1% | inhibition [3] -3% | outcome [5] | outcome [6] | outcome [7] | outcome [8]
active: growth inhibition [4] 97%

CN(C)CC1CCCN1Cc1ccccc1-c1cnn(C)c(=O)c1Oc1ccccc1F (stereo not given)
active: growth inhibition [4] 95%
inactive: growth inhibition [1] 27% | inhibition [2] 18% | inhibition [3] -1% | outcome [5] | outcome [6] | outcome [7] | outcome [8]
